Assay outcomes as filed in PubChem.
Compounds with a hit are over-represented: about 19% of the library has one in this group of screens.
Pf growth 48h: inhibits P. falciparum growth in the first generation, 48 h. AID 504832. 5.9% of 310,000 active. Potency, µM (titrated, usually from 28.7 µM), for inactives: at the highest dose activity change, negative = inhibition, most hits filed as inhibitors. P. falciparum luciferase growth in erythrocytes, 48 h; note: potency is the fitted concentration of half-maximal effect; % is set by controls: 0 for no effect and ±100 for the full control effect
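Compounds are pin-transferred into medium, infected erythrocytes (2% hematocrit, 0.1% parasitemia final) are added, and plates sit one parasite generation at 37 C in 5% CO2. Detection reagent is then added and luminescence measured.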
Lassa entry inh: blocks Lassa virus binding to or entry into cells | AID 540256 | 1.2% of 300,000 active | Lassa virus pseudotype entry inhibition, cell reporter | Potency, µM (doses to about 37.9 µM), for inactives: at the highest dose activity change, negative = inhibition, actives largely listed as inhibitors; calls by dose curve; tested in HEK293 cells; note: potency is the fitted concentration of half-maximal effect; % is set by controls: 0 for no effect and ±100 for the full control effect; nearly all actives have a fitted effect of over 50% in size
Shiga toxin inh: Shiga toxin inhibition; Vero cells, Shiga toxin protein synthesis inhibition reporter; inhibition, % at 38.7 µM; 9.2% of 290,000 active; in the data active = inhibition mostly above about 28%, no sharp cut-off; inactive = mostly below about 43%; note: 0% is about no effect
Cycloheximide cs: counter-screen for Shiga toxin inhibitors: cycloheximide protein synthesis inhibition. cell reporter, cycloheximide protein synthesis inhibition counterscreen. max response, %. 12% of 300,000 active; in the data active = max response mostly above about 13%, no sharp cut-off; inactive = mostly below about 14%; note: read at 38.3 µM for the half of the compounds with a filed dose; 0% is about no effect
Pf growth 96h: P. falciparum growth inhibition at 96 hours; Potency, µM (titrated, usually from 28.7 µM), without a hit: at the top dose activity change, negative = inhibition, most hits filed as inhibitors; 6.9% of 320,000 active; P. falciparum luciferase reporter growth, 96 h; AID 504834; note: potency is the fitted concentration of half-maximal effect; % is set by controls: 0 for no effect and ±100 for the full control effect
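P. falciparum expressing integrated firefly luciferase grown in erythrocytes (2% hematocrit, 0.05% parasitemia final) with compounds for 96 hours at 37 C, 5% CO2. Growth inhibition read as loss of luminescence after adding luciferase detection reagent.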
Marburg entry inh: blocks Marburg virus binding to or entry into cells | Marburg virus pseudotyped entry inhibition, cell reporter | Potency, µM (top dose mostly 37.8 µM), inactives show top-dose activity change, negative = inhibition, actives largely listed as inhibitors | 1.8% of 300,000 active | AID 540276; calls by dose curve; tested in HEK293 cells; note: potency is the fitted concentration of half-maximal effect; % is set by controls: 0 for no effect and ±100 for the full control effect
An asterisk follows results filed as active; i = inactive; ? = inconclusive; . = not tested or not shown; [ ] = remark or other dose. Unless noted, calls come from the whole dose curve; as a rule, active = well fitted inhibition curve with a large enough effect; inconclusive = small, poorly fitted or top-dose-only effect, or another doubt; inactive = no such curve, though single readings can be large or run the other way.

SMILES	Pf growth 48h	Lassa entry inh	Shiga toxin inh	Cycloheximide cs	Pf growth 96h	Marburg entry inh
Cc1ccc(NC(=O)N2CCCCC2)cc1NC(=O)N1CCCCC1	?	.	-3.6	2.5	-0.6%	.
COC(=O)/C=C/c1ccc(OC(=O)c2ccncc2)cc1	9.6%	2.0%	-15.5	4.9	13.1µM*	18.5%
CCOc1ccc(Oc2ccc(C(F)(F)F)cc2N)cc1	28.7%	?	44.2	15.8*	-5.0%	?
COc1ccc(-c2csc(-c3ccc(C(=O)O)cc3)n2)cc1	244.7%	.	60.5*	27.0*	i	.
O=C1C(=O)N(CCCn2ccnc2)C(c2ccccn2)/C1=C(/O)c1ccccc1 (centres undefined)	10.5%	.	-8.8	-6.9	?	.
Cc1ccc(-c2cc(C(=O)Nc3cccnc3)c3ccccc3n2)s1	2.62µM*	-17.5%	-1.4	10.0	?	-27.9%
COc1ccc(C(=O)NNC(=O)Cc2nc3ccccc3n2C)cc1	.	-8.4%	.	.	.	?
Cc1nc(NC(C)C)c2cnn(CCc3ccccc3)c2n1	.	-6.0%	38.9	19.1*	-5.8%	-5.9%
COc1ccc(CCNc2nc(-c3sc(C)nc3C)cs2)cc1OC	.	?	9.8	9.9	?	?
CC1CC(N(C(=O)c2ccccc2Cl)c2ccccc2)c2ccccc2N1 (centres undefined)	?	?	-9.9	-4.0	11.7µM*	?
COc1cc(CN=Cc2c(O)n(Cc3ccccc3)c(=S)[nH]c2=O)cc(OC)c1	-10.8%	?	-1.7	-1.2	-7.6%	?
CC1CCC(=C(C#N)c2nc(-c3cc4ccccc4oc3=O)cs2)CC1 (centres undefined)	?	?	30.2*	22.6*	0.1%	?
O=C(c1ccc2c(=O)n(Cc3ccc(Cl)cc3)c(=S)[nH]c2c1)N1CCOCC1	12.4%	?	22.9*	26.5*	23.5%	-16.0%[46.1 µM]
Cc1ccc(C(=O)N(CCCN(C)C)c2nc3ccc(Cl)cc3s2)cc1C	11.7µM*	?	-31.9	-6.9	?	8.91µM*
O=C(NCC1COc2ccccc2O1)c1ccc(Cl)c(S(=O)(=O)N2CCOCC2)c1 (centres undefined)	?	.	.	.	13.1µM*	.
CCc1nonc1NC(=O)c1oc2c(C)c(C)ccc2c1C	?	.	2.8	2.3	14.0%	.
CC(=O)c1sc2nsc(SCCN3CCCCC3)c2c1N	?	?	42.6	28.8*	?	?
Cc1c(C(=O)N2CCN(c3ccccn3)CC2)oc2ccccc12	8.28µM*	-3.4%	66.5*	20.3*	.	?
Cc1[nH]c2c(Br)cccc2c1[C@H]1[C@@H](CC#N)C1(C)C	?	-19.8%	62.8*	41.9*	?	-19.2%[46.1 µM]
O=C(C1CCCN(S(=O)(=O)c2cccc3nsnc23)C1)N1CC=C(c2ccccc2)CC1 (centres undefined)	?	?	-4.6	-0.7	41.1%	?
COc1ccccc1-n1ccnc(SCC(=O)NCc2ccccc2)c1=O	-6.4%	1.2%	.	.	13.4%	-2.5%
CC(=O)Nc1ccc(NC(=O)C2CCCN2C(=O)NC2CCCCC2)cc1 (centres undefined)	2.0%	?	-7.5	-9.0	?	14.6%[46.1 µM]
COC(=O)[C@]1(Cc2ccccc2)N[C@H](c2ccc(-c3cccc(Cl)c3)cc2)[C@@H]2C(=O)N(C)C(=O)[C@@H]21	13.1µM*	.	.	.	5.22µM*	.
O=C(Cc1ccc(Cl)cc1)NNC(=S)NC(=O)c1cccnc1	-65.9%	.	10.4	-2.7	4.15µM*	.
c1ccc(-c2ccccc2OCCCCn2ccnc2)cc1	11.7µM*	-14.5%	-6.6	1.4	?	?
SMILES	Pf growth 48h	Lassa entry inh	Shiga toxin inh	Cycloheximide cs	Pf growth 96h	Marburg entry inh
Clc1cccc(Cl)c1-c1noc(CN2CCOCC2)n1	10.4µM*	.	1.0	-1.1	?	.
CC(C)c1nc2cc(C(=O)NC(c3cccnc3)C(F)(F)F)ccc2o1 (centres undefined)	10.3%	.	23.7	17.9*	?	.
COc1ccccc1N1C(=O)CC(N(O)c2ccccc2)C1=O (centres undefined)	10.6%	-3.3%	1.9	-1.3	34.6%	0.0%[14.2 µM]
Cc1nc(NC(=O)CSc2nc3cccnc3n2C2CCCCC2)sc1C	2.7%	-18.3%	16.1	-2.5	-1.7%	-10.1%[46.1 µM]
O=C(N/N=C/c1ccc(OCC(=O)N2CCCC2)cc1)C(=O)NC1CC1	15.2%	.	-5.4	-2.1	2.8%	.
CCOc1ccc(CCNC(=O)c2cccc(-n3cnnn3)c2)cc1OCC	?	-6.9%	.	.	?	18.0%
CCCSc1ccc([C@H]2N[C@@](Cc3ccccc3)(C(=O)OC)[C@H]3C(=O)N(CC)C(=O)[C@@H]23)cc1	1.47µM*	.	.	.	1.04µM*	.
CCN(CC(=O)NC1CCS(=O)(=O)C1)S(=O)(=O)c1cccc(C(C)=O)c1 (centres undefined)	-9.9%	9.6%	3.9	-2.0	-4.0%	13.5%[46.1 µM]
COc1ccc([N+](=O)[O-])cc1NC(=O)Nc1cccc(Cl)c1	9.28µM*	-10.5%	16.3	-0.8	86.7%	-13.1%
Cc1cccc(OC(C)C(=O)Nc2ccc(S(=O)(=O)N3CCCC3)cc2)c1 (centres undefined)	?	?	-5.2	-1.5	10.4µM*	?
COc1ccc(CNC(=O)CCc2c(C)nc3cc(-c4ccc(OC)cc4OC)nn3c2C)cc1	.	6.0%[46.1 µM]	.	.	.	-8.2%[46.1 µM]
Cc1c(C(=O)Nc2nc(-c3ccccn3)cs2)oc2ccccc12	6.57µM*	.	.	.	?	.
COc1cc(OC)c(C(=O)Nc2cccc(C(C)=O)c2)cc1OC	.	0.3%	25.2	18.9*	2.4%	?
O=C(Nc1cccc(C(F)(F)F)c1)OC1CN2CCC1CC2 (centres undefined)	22.5%	.	5.3	-3.0	0.9%	.
C=CCn1cnc2c(c1=O)c1nc3ccccc3nc1n2/N=C/c1cccc(OC)c1	?	5.2%	-11.8	9.1	?	27.9%
COc1cccc(C(=O)NCCCN2CCN(CCCNC(=O)c3cccc(OC)c3)CC2)c1	-1.6%	0.5%	-7.0	-2.9	-11.0%	?
CCC1=C(OC(=O)N(CC)CC)N2C(=O)OC(=NCC(=O)OC)[C@]2(Cc2ccccc2)[C@H]2C1=CC[C@H]1C(=O)NC(=O)[C@H]12	?	.	13.8	-6.4	?	.
COc1ccc(-n2c(C)n[nH]c2=O)cc1	12.5%	?	-10.2	-2.1	77.3%	21.5%
Cc1cccc(N2CCN(C(=O)CCC(=O)N3CCOc4ccc(Cl)cc43)CC2C)c1 (centres undefined)	-6.2%	.	0.8	-2.0	9.28µM*	.
O=C(NNS(=O)(=O)c1ccc(Cl)cc1)c1cc(-c2ccccc2)n[nH]1	1.0%	18.8%	15.4	-0.4	18.5%	28.2%[46.1 µM]
O=C(CCC(=O)c1ccc(F)cc1)Nc1ccccc1Cl	47.4%	9.1%	35.9*	16.6	?	13.1%
CCc1ccc(-n2c(=O)c3c(C)c(C)sc3n(CC(=O)NCC3CCCO3)c2=O)cc1 (centres undefined)	-7.2%	-2.2%[46.1 µM]	-2.3	-7.7	-24.6%	3.6%[46.1 µM]
CC(C)C[C@]1(c2ccccc2)ON(c2ccccc2C(F)(F)F)C1=O	9.28µM*	.	.	.	?	.
O=C(Nc1ccc(S(=O)(=O)N2CCCC2)cc1)c1ccc(F)cc1	.	-2.4%	.	.	.	-2.3%[46.1 µM]
CC(C)OCCCNC(=O)CN1C(=O)c2cccnc2Sc2ccccc21	.	-3.3%[46.1 µM]	.	.	.	.
CC(C)CCC(C)N=Cc1c(O)n(Cc2ccccc2)c(=O)c2ccccc12 (centres undefined)	?	-9.5%	-7.3	8.2	.	12.6µM*
